Measured values taken from PubChem BioAssay (NCATS).
Results filed as inconclusive are left out. The source made the active and inactive calls. The call rests on the fitted dose curve; in most records, active means well fitted curve in the direction sought with a large enough effect; inconclusive means small, poorly fitted or top-dose-only effect, or another doubt; inactive means no such curve, though single readings can be large; an effect the other way counts as inactive or inconclusive.

Biological target: Protein phosphatase 1D (Homo sapiens) (UniProt O15297)
Sequence (O15297 whole entry, looked up): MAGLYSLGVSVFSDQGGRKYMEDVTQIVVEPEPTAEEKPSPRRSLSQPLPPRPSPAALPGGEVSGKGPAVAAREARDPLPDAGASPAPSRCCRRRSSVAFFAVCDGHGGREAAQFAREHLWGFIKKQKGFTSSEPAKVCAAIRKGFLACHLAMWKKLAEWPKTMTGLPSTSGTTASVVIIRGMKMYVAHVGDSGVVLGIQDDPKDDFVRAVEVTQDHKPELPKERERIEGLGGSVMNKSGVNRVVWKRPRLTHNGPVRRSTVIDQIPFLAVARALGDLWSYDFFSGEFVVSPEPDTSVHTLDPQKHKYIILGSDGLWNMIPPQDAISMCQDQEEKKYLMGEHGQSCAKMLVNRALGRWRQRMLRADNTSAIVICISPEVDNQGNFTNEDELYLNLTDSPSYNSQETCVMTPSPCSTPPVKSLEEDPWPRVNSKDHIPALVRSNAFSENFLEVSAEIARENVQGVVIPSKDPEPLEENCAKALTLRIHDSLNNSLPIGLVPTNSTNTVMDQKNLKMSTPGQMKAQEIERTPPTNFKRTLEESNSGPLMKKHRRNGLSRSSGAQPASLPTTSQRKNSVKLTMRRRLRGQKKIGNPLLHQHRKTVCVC
Experiment: Rhodamine-PBP qHTS Assay for Modulators of WT P53-Induced Phosphatase 1 (WIP1) (AID 1347425); further: % of control where 0% means no effect
Details: recombinant WIP1, Rhodamine-PBP phosphate fluorescence, real-time; series mostly up to 57.5 µM; activity change, negative = inhibition: at the top concentration
How it was run: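 The read-out is the change in Rhodamine-PBP fluorescence (f1 - f0, ex 525/em 598 nm) as Pi is released, read each minute for 11 min. Final reaction: 5 nM WIP1, 10 uM phosphopeptide VEPPL-pS-QETFS, 10 uM Rh-PBP, 50 mM Tris-HCl pH 7.5, 30 mM MgCl2. Compound was preincubated with enzyme for 1 hour at room temperature.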

Structure (SMILES) | activity change, negative = inhibition
OC[C@H]1O[C@@H](OCCc2ccc(O)cc2)[C@H](O)[C@@H](O)[C@H]1O | 1.31% (inactive)
CCCCC[C@H](O)C=C[C@H]1[C@H](O)CC(=O)[C@H]1CC=CCCCC(=O)O | -4.33% (inactive)
COc1ccnc(CS(=O)c2nc3ccc(OC(F)F)cc3[nH]2)c1OC (stereo unspecified) | 78.9% (inactive)
O[C@@H](COc1cccc2ncccc12)CN1CCN(C2c3ccccc3[C@@H]3[C@H](c4ccccc42)C3(F)F)CC1 (stereo partly specified) | -5.28% (inactive)
COc1ccc(-c2nc3ccc(C4=NNC(=O)CC4C)cc3[nH]2)cc1 (stereo unspecified) | 169% (inactive)
C[C@@H]1C[C@H]2[C@@H]3CCC4=CC(=O)C=C[C@]4(C)[C@@]3(F)[C@@H](O)C[C@]2(C)[C@@]1(O)C(=O)CO | 15% (inactive)
O=C(CCCN1CCN(c2ccc(F)cc2)CC1)NC1c2ccccc2CSc2ccccc21 (stereo unspecified) | -9.73% (inactive)
CN(C)CCN(Cc1ccc(Cl)cc1)c1ccccn1 | 8.79% (inactive)

Test system: not listed separately
Experiment: Primary qHTS for inhibitors of La Crosse Virus (LACV) - induced cell death in SH-SY5Y cells (AID 1508616);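 further: top concentration of the series differs between compounds; 0% = infected DMSO wells and 100% = uninfected DMSO wells; higher means more rescue of cells from virus-induced death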
Details: SH-SY5Y LACV cytopathicity rescue, ATP luminescence, 6 d; series mostly up to 4.29 µM; activity change: at the top concentration
How it was run: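 SH-SY5Y, 6000 cells/well; cpd via pin tool in DMSO; LACV 0.01 MOI; 6 d 37C 5% CO2; ATPLite, 5 min RT; luminescence normalized to ±virus DMSO controls.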

Structure (SMILES) | activity change
OC[C@H]1O[C@@H](OCCc2ccc(O)cc2)[C@H](O)[C@@H](O)[C@H]1O | -7.65% (inactive)
CCCCC[C@H](O)C=C[C@H]1[C@H](O)CC(=O)[C@H]1CC=CCCCC(=O)O | 37.9% (inactive)
COc1ccnc(CS(=O)c2nc3ccc(OC(F)F)cc3[nH]2)c1OC (stereo unspecified) | -4.2% (inactive)
O[C@@H](COc1cccc2ncccc12)CN1CCN(C2c3ccccc3[C@@H]3[C@H](c4ccccc42)C3(F)F)CC1 (stereo partly specified) | 41.8% (inactive)
COc1ccc(-c2nc3ccc(C4=NNC(=O)CC4C)cc3[nH]2)cc1 (stereo unspecified) | 44.1% (inactive)
O=C(Nc1cccc2c(=O)cc(-c3nn[nH]n3)oc12)c1ccc(OCCCCc2ccccc2)cc1 | 12.4% (inactive)
C[C@@H]1C[C@H]2[C@@H]3CCC4=CC(=O)C=C[C@]4(C)[C@@]3(F)[C@@H](O)C[C@]2(C)[C@@]1(O)C(=O)CO | 27.7% (inactive)
O=C(CCCN1CCN(c2ccc(F)cc2)CC1)NC1c2ccccc2CSc2ccccc21 (stereo unspecified) | 26.8% (inactive)
CN(C)CCN(Cc1ccc(Cl)cc1)c1ccccn1 | -3.35% (inactive)

Biological target: Calcium and integrin-binding protein 1 (Homo sapiens) (UniProt Q99828)
Sequence (Q99828 whole entry, looked up): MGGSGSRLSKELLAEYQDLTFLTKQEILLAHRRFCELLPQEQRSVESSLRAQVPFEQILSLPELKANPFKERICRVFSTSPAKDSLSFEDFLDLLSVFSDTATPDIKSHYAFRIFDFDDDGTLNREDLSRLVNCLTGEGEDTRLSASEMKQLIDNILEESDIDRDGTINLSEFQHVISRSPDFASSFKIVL
Experiment: Confirmatory qHTS for Identification of Calcium Integrin Binding Protein 1 (CIB1) Competitor (AID 1508617); further: nearly all actives have a fitted effect of over 65% in size; further: potency means the concentration at half of the fitted maximal effect; on activity change, negative = inhibition: on the % scale 0 is the no-effect control and ±100 the full control effect
Details: CIB1 binding competition assay, biochemical qHTS; series mostly up to 114 µM; activity change, negative = inhibition: at the top concentration
How it was run: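 Compounds at up to 114 uM final met 1 uM GST-tagged CIB1 for 15 min at room temperature (HEPES pH 7.4, 5 mM CaCl2). FITC-labelled alphaIIb peptide, 100 nM, added; polarization read after 15 min more.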

Structure (SMILES) | activity change, negative = inhibition | Potency
CN(C)CCCNC(=O)c1ccc(-c2cc(O)c3ncccc3c2)cc1 | 10.5% (inactive) | –
CO[C@@H]1C(N(C)C(=O)c2ccccc2)C[C@H]2O[C@]1(C)n1c3ccccc3c3c4c(c5c6ccccc6n2c5c31)C(=O)NC4=O (stereo partly specified) | – | 15.8 µM (active)
C[C@H]1COC2=C1C(=O)C(=O)c1c2ccc2c1CCCC2(C)C | 8.68% (inactive) | –
Cc1nc(C(=O)NCC(=O)O)c(O)c2ccc(Oc3ccccc3)cc12 | 1.6% (inactive) | –
